Test results taken from PubChem BioAssay (NCATS).
Inconclusive results are not listed. Where a call stands in place of a potency, no number is given. A number with no mark means an inactive call. Calls of active or inactive are those of the source. Unless noted, calls follow the shape of the dose curve; as a rule, active = well fitted curve in the direction sought with a large enough effect; inconclusive = small, poorly fitted or top-dose-only effect, or another doubt; inactive = no such curve, though single readings can be large; an effect the other way counts as inactive or inconclusive.

Legend:
[1] = qHTS to identify inhibitors of the type 1 interferon - major histocompatibility complex class I in skeletal muscle: primary screen against the NCATS Pharmaceutical Collection (AID 1347407);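 also: luminescence of HiBiT knocked into endogenous HLA-B as interferon-induced MHC class I level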
In short: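 HLA-B HiBiT myoblasts, dexamethasone-free growth medium + 4 ng/ml IFN-b; compounds pinned 1 h after seeding, […] from 46 uM; 24 h, 37 C, 5% CO2; lytic HiBiT detection, 10 min RT, luminescence.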

[2] = molecular target: Protein phosphatase 1D (Homo sapiens) (UniProt O15297); test: RapidFire Mass Spectrometry qHTS Assay for Modulators of WT P53-Induced Phosphatase 1 (WIP1) (AID 1347424);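 also: amount of dephosphorylated VEPPL-S-QETFS peptide product formed by WIP1; series mostly up to about 63 µM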
In short: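 WIP1 (10 nM final) was preincubated 1 h at room temperature with compounds in Tris-HCl pH 7.5, 30 mM MgCl2, TCEP, EGTA, BSA; 2 uM VEPPL-pS-QETFS phosphopeptide was added for 5 min, quenched with formic acid, and dephosphorylated product quantified by RapidFire MS.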

[3] = molecular target: Protein phosphatase 1D (Homo sapiens) (UniProt O15297); test: Rhodamine-PBP qHTS Assay for Modulators of WT P53-Induced Phosphatase 1 (WIP1) (AID 1347425)
In short: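 Read-out: Rhodamine-PBP fluorescence (ex 525/em 598 nm) for released Pi, read each minute for 11 min after adding 10 uM VEPPL-pS-QETFS; signal taken as f1 minus pre-substrate f0. Enzyme 5 nM WIP1 with 1 hr room-temperature compound preincubation.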

[4] = Primary qHTS for inhibitors of La Crosse Virus (LACV) - induced cell death in SH-SY5Y cells (AID 1508616);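 also: top concentration of the series differs between compounds; higher means more rescue of cells from virus-induced death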
In short: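 Luminescent ATP readout (ATPLite 1step, 5 min room temperature) measured rescue from LACV-induced death after 6 days of infection at 0.01 MOI; normalized to infected DMSO wells and uninfected DMSO wells.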

[5] = molecular target: Calcium and integrin-binding protein 1 (Homo sapiens) (UniProt Q99828); test: Primary qHTS for Identification of Calcium Integrin Binding Protein 1 (CIB1) Competitor (AID 1508620);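 also: GST tagged CIB1 binding a fluorescein labelled alphaIIb integrin peptide tracer; top concentration of the series differs between compounds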
In short: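 Fluorescence polarization competition: CIB1-GST (1 uM final) preincubated with compound 15 min at room temperature, then FITC-labeled alphaIIb peptide (100 nM final) added for another 15 min. Polarization read at Ex 480/Em 540.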

[6] = molecular target: Cytochrome P450 2D6 (Homo sapiens) (UniProt P10635); test: Cytochrome P450 family 2 subfamily D member 6 (CYP2D6) small molecule antagonists: luciferase biochemical (cell-free) qHTS assay (AID 1645840; active = well fitted curve in the direction sought with a large enough effect in the repeat runs; an effect the other way counts as inactive or inconclusive; also: nearly all actives have a fitted effect of over 55% in size; also: potency is read from the fitted curve at half-maximal effect)
In short: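 P450-Glo luminescent screen: recombinant CYP2D6 enzyme–proluciferin substrate mix preincubated with compound 10 min at room temperature, then NADPH regeneration added for 1 h at room temperature. Detection reagent added for 20 min; luciferin light read as relative luminescence units.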

[7] = A High-Content qHTS Against Drug Library for the Identification of Small Molecules that Inhibit DYT1 Early Onset Primary Dystonia-Associated Cell Pathology (AID 1645839; calls by dose curve; also: series mostly up to about 46 µM)
In short: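 Readout: %pathology, the punctate EGFP-TorsinA distribution from imaging, as the primary channel and cell count as the toxicity counterscreen. HEK293 Flp-In cells expressing delE TorsinA were induced with tetracycline and treated with compound for 48 h.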

[8] = Primary qHTS for small molecule stabilizers of the endoplasmic reticulum resident proteome: Secreted ER Calcium Modulated Protein (SERCaMP) assay (AID 1508630)
In short: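 GLuc-SERCaMP-expressing SH-SY5Y cells, pretreated 16 h with compound, are challenged with thapsigargin to empty ER calcium stores; after 4 h, coelenterazine is added directly to the medium and luminescence is imaged.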

[9] = molecular target: Cytochrome P450 3A4 (Homo sapiens) (UniProt P08684); test: Cytochrome P450 family 3 subfamily A member 4 (CYP3A4) small molecule antagonists: luciferase qHTS assay (AID 1645841; active = well fitted curve in the direction sought with a large enough effect in the repeat runs; an effect the other way counts as inactive or inconclusive; also: nearly all actives have a fitted effect of over 45% in size)
In short: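 P450-Glo CYP3A4 enzyme with proluciferin substrate was preincubated with DMSO-dissolved compounds for 10 min at room temperature. NADPH regeneration solution started a 1 h reaction. Detection reagent stopped it, and luminescence was read after 20 min.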

Chain of Protein phosphatase 1D (Homo sapiens) (O15297 whole entry, looked up): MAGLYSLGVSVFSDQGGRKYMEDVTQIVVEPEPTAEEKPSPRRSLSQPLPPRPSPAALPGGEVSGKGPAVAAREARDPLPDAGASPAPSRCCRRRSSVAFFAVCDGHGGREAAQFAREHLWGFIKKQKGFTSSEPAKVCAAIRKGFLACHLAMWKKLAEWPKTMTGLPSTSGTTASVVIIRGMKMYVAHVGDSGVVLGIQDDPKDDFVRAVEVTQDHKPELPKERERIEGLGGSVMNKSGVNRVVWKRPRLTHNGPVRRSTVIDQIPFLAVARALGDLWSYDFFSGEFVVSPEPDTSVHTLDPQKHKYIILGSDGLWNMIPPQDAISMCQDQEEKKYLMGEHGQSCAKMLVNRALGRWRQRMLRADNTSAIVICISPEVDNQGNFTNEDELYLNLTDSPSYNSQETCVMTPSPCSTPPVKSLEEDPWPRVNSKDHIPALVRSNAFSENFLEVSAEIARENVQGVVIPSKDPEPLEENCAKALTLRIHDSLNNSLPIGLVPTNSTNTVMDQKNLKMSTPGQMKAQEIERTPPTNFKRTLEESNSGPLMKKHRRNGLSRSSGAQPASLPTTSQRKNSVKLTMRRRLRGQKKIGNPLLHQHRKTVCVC
Chain of Cytochrome P450 2D6 (Homo sapiens) (P10635 whole entry, looked up): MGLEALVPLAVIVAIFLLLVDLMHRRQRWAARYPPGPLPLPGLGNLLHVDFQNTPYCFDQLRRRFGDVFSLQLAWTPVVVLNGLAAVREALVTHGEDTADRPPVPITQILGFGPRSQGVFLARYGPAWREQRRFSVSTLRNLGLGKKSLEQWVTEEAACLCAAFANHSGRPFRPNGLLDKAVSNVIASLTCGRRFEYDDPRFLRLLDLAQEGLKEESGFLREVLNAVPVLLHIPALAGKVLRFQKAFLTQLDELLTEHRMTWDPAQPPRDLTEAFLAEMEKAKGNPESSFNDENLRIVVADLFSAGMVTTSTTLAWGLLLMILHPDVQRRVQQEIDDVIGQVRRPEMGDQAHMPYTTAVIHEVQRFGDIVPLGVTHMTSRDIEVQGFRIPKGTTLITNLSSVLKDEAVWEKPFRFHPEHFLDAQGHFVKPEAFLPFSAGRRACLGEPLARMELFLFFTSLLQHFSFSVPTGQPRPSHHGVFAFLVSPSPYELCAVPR
Chain of Calcium and integrin-binding protein 1 (Homo sapiens) (Q99828 whole entry, looked up): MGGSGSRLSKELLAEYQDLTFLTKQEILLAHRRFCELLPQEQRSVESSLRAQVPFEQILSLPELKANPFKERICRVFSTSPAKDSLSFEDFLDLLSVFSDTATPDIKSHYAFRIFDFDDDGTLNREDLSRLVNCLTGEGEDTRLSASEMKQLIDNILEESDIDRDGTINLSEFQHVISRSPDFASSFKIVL
Chain of Cytochrome P450 3A4 (Homo sapiens) (P08684 whole entry, looked up): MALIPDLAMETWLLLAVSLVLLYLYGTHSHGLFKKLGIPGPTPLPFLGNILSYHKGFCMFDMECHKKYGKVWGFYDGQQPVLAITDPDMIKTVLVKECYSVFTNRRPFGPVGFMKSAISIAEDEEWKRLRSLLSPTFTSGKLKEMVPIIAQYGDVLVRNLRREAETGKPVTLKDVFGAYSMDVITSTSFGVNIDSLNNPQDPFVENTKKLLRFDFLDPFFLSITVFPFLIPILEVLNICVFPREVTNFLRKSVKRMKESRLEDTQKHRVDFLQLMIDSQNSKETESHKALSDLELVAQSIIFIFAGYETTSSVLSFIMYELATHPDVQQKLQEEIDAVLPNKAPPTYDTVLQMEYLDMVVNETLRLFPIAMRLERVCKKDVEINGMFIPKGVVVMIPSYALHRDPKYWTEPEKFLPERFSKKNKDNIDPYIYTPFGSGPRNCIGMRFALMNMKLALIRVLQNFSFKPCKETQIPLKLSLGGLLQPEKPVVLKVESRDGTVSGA

| SMILES | outcome [1] | outcome [2] | outcome [3] | outcome [4] | outcome [5] | Potency [6] | Potency [7] | outcome [8] | outcome [9] |
| --- | --- | --- | --- | --- | --- | --- | --- | --- | --- |
| CC(N)CCCC(C)(C)O (stereo not given) | inactive | inactive | inactive | inactive | inactive | inactive | – | – | – |
| CC(=O)Oc1cccc(O)c1 | inactive | inactive | inactive | inactive | inactive | inactive | inactive | – | – |
| COc1nccnc1NS(=O)(=O)c1ccc(N)cc1 | inactive | inactive | inactive | inactive | inactive | inactive | inactive | – | – |
| O=C1c2cccc(O)c2C(=O)c2c(O)cccc21 | inactive | inactive | inactive | inactive | – | inactive | inactive | inactive | – |
| Nc1ncnc2c1ncn2[C@@H]1O[C@H](COP(=O)(O)O)[C@@H](O)[C@H]1O | inactive | inactive | inactive | inactive | – | inactive | inactive | inactive | – |
| CC(=O)N[C@H]1[C@H]([C@H](O)[C@H](O)CO)OC(C(=O)O)=C[C@@H]1N=C(N)N | inactive | inactive | inactive | inactive | inactive | inactive | inactive | – | – |
| CCN(CC)S(=O)(=O)c1ccc(C(=O)O)cc1 | inactive | inactive | inactive | inactive | – | inactive | inactive | inactive | inactive |
| O=C(O)c1ccc(OCCCOc2ccc(C(=O)O)cc2)cc1 | inactive | inactive | inactive | inactive | inactive | 12.3 µM (active) | inactive | – | – |
| CN1C[C@@H]2C[C@H]1CN2c1cc2c(cc1F)c(=O)c(C(=O)O)cn2C1CC1 | inactive | inactive | inactive | inactive | – | inactive | inactive | inactive | – |
| CCOC(=O)OC(C)OC(=O)[C@@H]1N2C(=O)[C@@H](NC(=O)[C@H](N)c3ccccc3)[C@H]2SC1(C)C (stereo not given in full) | inactive | inactive | inactive | inactive | – | – | inactive | – | – |
| CCCCCC(C)N (stereo not given) | inactive | inactive | inactive | inactive | inactive | inactive | inactive | – | – |
| O=C(c1ccccc1)C(O)c1ccccc1 (stereo not given) | inactive | inactive | inactive | inactive | – | inactive | inactive | inactive | – |
| Cc1ncc(CO)c(CN)c1O | inactive | inactive | inactive | inactive | inactive | inactive | inactive | – | – |
| COc1ccc(NS(=O)(=O)c2ccc(N)cc2)nn1 | inactive | inactive | inactive | inactive | – | – | inactive | – | – |
| O=C(O)C(S)C(S)C(=O)O (stereo not given) | inactive | inactive | inactive | inactive | inactive | inactive | inactive | – | – |
| COC(=O)N/N=C/c1c[n+]([O-])c2ccccc2[n+]1[O-] | inactive | inactive | inactive | inactive | inactive | inactive | inactive | – | – |

| SMILES | outcome [1] | outcome [2] | outcome [3] | outcome [4] | outcome [5] | Potency [6] | Potency [7] | outcome [8] | outcome [9] |
| --- | --- | --- | --- | --- | --- | --- | --- | --- | --- |
| Cc1cccc(C)c1NC(=O)CC12CCCN1CCC2 | inactive | inactive | inactive | inactive | – | inactive | inactive | inactive | – |
| COc1ccc(O)cc1 | inactive | inactive | inactive | inactive | inactive | inactive | – | – | – |
| CC(=O)Oc1cccc(C)c1 | inactive | inactive | inactive | inactive | inactive | inactive | inactive | – | – |
| Cc1c(C)c2c(c(C)c1OC(=O)c1cccnc1)CC[C@@](C)(CCC[C@H](C)CCC[C@H](C)CCCC(C)C)O2 | inactive | inactive | inactive | inactive | – | inactive | inactive | inactive | – |
| CCCNC(C)(C)COC(=O)c1ccccc1 | inactive | inactive | inactive | inactive | – | – | inactive | inactive | – |
| CCOc1cc(NC(C)=O)ccc1C(=O)OC | inactive | inactive | inactive | inactive | inactive | inactive | inactive | – | – |
| CN1CC(=O)NC1=N | inactive | inactive | inactive | inactive | inactive | inactive | inactive | – | – |
| O=C(OOC(=O)c1ccccc1)c1ccccc1 | inactive | inactive | inactive | inactive | inactive | inactive | inactive | – | – |
| O=C(CCBr)N1CCN(C(=O)CCBr)CC1 | inactive | inactive | inactive | inactive | – | – | inactive | inactive | – |
| Nc1ccncc1N | inactive | inactive | inactive | inactive | – | inactive | inactive | inactive | – |
| Cc1c(I)c(=O)n(-c2ccccc2)n1C | inactive | inactive | inactive | inactive | inactive | inactive | inactive | – | – |
| CCCCCC(N)=O | inactive | inactive | inactive | inactive | – | inactive | inactive | inactive | – |
| O=C(NCN1CCOCC1)c1cnccn1 | inactive | inactive | inactive | inactive | inactive | inactive | inactive | – | – |
| CN1CCN(C(=O)C2CCCCC2)CC1 | inactive | inactive | inactive | inactive | inactive | inactive | inactive | – | – |
| C[N+](C)(C)CC[N+]1(C)Cc2c(Cl)c(Cl)c(Cl)c(Cl)c2C1 | inactive | inactive | inactive | inactive | – | 1.95 µM (active) | inactive | inactive | – |
